The record followed here is PubChem BioAssay AID2590 (National Center for Advancing Translational Sciences (NCATS), 2010).

Where “and” joins values, the source holds several entries; their conditions need not be identical. Identical values can stand only once. Results filed as inconclusive are left out. Calls of active or inactive are those of the source. The call rests on the fitted dose curve; in most records, active means well fitted curve in the direction sought with a large enough effect; inconclusive means small, poorly fitted or top-dose-only effect, or another doubt; inactive means no such curve, though single readings can be large or run the other way.
Potency means the concentration at half of the fitted maximal effect.

Lysosomal acid glucosylceramidase (Homo sapiens), sequence (P04062 whole entry N409S): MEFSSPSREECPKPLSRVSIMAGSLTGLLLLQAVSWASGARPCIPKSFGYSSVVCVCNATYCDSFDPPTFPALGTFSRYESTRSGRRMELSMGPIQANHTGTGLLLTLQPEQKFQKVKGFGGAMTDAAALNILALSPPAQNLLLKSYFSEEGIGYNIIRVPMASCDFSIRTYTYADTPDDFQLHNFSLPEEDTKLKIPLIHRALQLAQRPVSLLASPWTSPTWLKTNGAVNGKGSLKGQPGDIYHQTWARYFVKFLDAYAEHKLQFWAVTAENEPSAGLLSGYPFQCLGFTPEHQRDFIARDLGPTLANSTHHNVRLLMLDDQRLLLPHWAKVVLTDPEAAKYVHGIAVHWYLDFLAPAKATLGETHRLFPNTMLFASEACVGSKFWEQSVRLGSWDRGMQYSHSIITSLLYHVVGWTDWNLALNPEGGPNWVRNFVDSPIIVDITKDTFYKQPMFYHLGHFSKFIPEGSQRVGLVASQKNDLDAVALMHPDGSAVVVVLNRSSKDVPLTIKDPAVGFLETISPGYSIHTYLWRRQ

The target in the test is Lysosomal acid glucosylceramidase (Homo sapiens) (UniProt P04062). Put plainly: qHTS Assay for Inhibitors and Activators of N370S glucocerebrosidase as a Potential Chaperone Treatment of Gaucher Disease: Primary Screen Confirmation. Particulars: N370S glucocerebrosidase enzyme activity, fluorogenic substrate; series mostly up to 54 µM. The source says:
NIH Chemical Genomics Center [NCGC]
NIH Molecular Libraries Probe Production Centers Network [MLPCN]
Assay Submitter (PI): Wei Zheng
Glucocerebrosidase (GC) catalyzes the hydrolysis of beta-glucocerebroside to glucose and ceramide in lysosomes. Mutations in the glucocerebrosidase gene result in Gaucher disease, an autosomal recessive lysosomal storage disorder. Many of the mutations encountered in patients with Gaucher disease are missense alterations that may cause misfolding, decreased stability and/or mistrafficking of this lysosomal protein. […] These inhibitors include iminosugar analogs and three non-iminosugar inhibitors identified from a previous HTS of 62,000 compounds with the wild type recombinant enzyme. However, the enhancement of enzyme activity by the chaperone action of an enzyme inhibitor must be balanced against the direct inhibition of the enzyme. An enzyme activator could also function as a chaperone by binding to the enzyme and helping to correct its misfolding and mistrafficking. While activators for GC have not yet been identified, they may have better therapeutic potential than inhibitors. Therefore the discovery and development of chemical activators may provide a new strategy for the chaperone therapy.
We have optimized a new assay using N370S mutant GC derived from the spleen of a Gaucher patient. […] In addition, the MLPCN compound library has expanded, which increases the chance of finding new and better probes.
NCGC Assay Protocol Summary:
This is a fluorogenic enzyme assay with 4-methylumbelliferyl-beta-D-glucopyranoside as the substrate and N370S glucocerebrosidase from human spleen homogenate as the enzyme preparation. Upon the hydrolysis of this fluorogenic substrate, the resulting product, […] which can be detected by a standard fluorescence plate reader. Data were normalized to the controls for basal activity (without enzyme) and 100% activity (with enzyme). The AC50 values were determined from concentration-response data modeled with the standard Hill equation.
Assay buffer: 50 mM citric acid (titrated with potassium phosphate to pH 5.0), 100 mM potassium chloride, 10 mM sodium chloride, 1 mM magnesium chloride, 0.01% Tween-20.
1536-well assay protocol:
(1) Add 2 ul/well of spleen homogenate (27 ug final)
(2) Add 23 nL compounds in DMSO solution. The final titration was 0.5 nM to 58 uM.
(3) Add 2 ul of substrate (1 mM final)
(4) Incubate at 37C for 40 min.
(5) Add 2 ul stop solution (1M NaOH and 1M Glycine mixture, pH 10)
(6) Detect the assay plate in a ViewLux plate reader (PerkinElmer) with Ex=365 nm and Em=440nm.
Keywords: Glucocerebrosidase, beta-glucosidase, Gaucher Disease, pharmacological chaperone, chaperone therapy, high throughput screening, glucocerebrosidase inhibitor, MLSMR, MLSCN, NIH Roadmap, qHTS and NCGC
For orientation: Quantitative high-throughput screening tests each substance at several concentrations.
`O=S(=O)(c1ccccc1C(F)(F)F)N1CCN(c2nc(-c3ccccc3)nc3ccccc23)CC1`: the Potency was 2.91 µM (active).

As for `O=S(=O)(c1cccc(Cl)c1)N1CCN(c2nc(-c3cccs3)nc3ccccc23)CC1`, the Potency is 1.6 µM (active) and 1.79 µM (active). The figure for `O=S(=O)(c1ccc2c(c1)CCCC2)N1CCN(c2nc(-c3cccs3)nc3ccccc23)CC1` is 0.713 µM (active); for `Cc1cc(C)cc(N(CC(=O)Nc2ccc(Br)cc2)S(=O)(=O)c2c(C)[nH]c(=O)[nH]c2=O)c1` it is 2.06 µM (active). Under `CN(CCO)c1nc(-c2cccs2)nc2ccccc12` stands “inactive”; under `O=[N+]([O-])c1ccc(S(=O)(=O)N2CCN(c3nc(-c4cccs4)nc4ccccc34)CC2)cc1`, 3.2 µM (active); under `CCCCN(CCCNC(=S)NCCCc1cnc[nH]1)c1ccc(Br)cn1`, 8.18 µM (active).

`O=S(=O)(c1ccc2c(c1)OCO2)N1CCN(c2nc(-c3cccs3)nc3ccccc23)CC1`: the Potency is 0.291 µM (active). The figure for `Cc1ccc(S(=O)(=O)N2CCN(c3ccnc(-c4cccs4)n3)CC2)cc1` is 9.19 µM (active); for `O=C(Nc1ccccc1)Nc1ccccc1` it is “inactive”; for `C#CCOCCOCCOCCNc1nc(N2CCN(C(=O)CCCCCCCCCCNC(=O)[C@H](CCCCN)n3cc(C)nn3)CC2)nc(N2CCN(C(=O)CCCCCCCCCCNC(=O)[C@H](CCCN=C(N)N)n3cc(C[C@@H](C)CC)nn3)CC2)n1` it is 7.3 µM (active). Under `CC1(C)CCc2cc(S(=O)(=O)N3CCN(c4nc(-c5cccs5)nc5ccccc45)CC3)ccc2O1` stands 1.13 µM (active). Under `Cc1ccc(S(=O)(=O)N2CCN(c3nc(-c4cccnc4)nc4ccccc34)CC2)cc1` stands 16.3 µM (active); under `O=C(Nc1cc(Br)ccc1O)c1cnn2c(C(F)F)cc(C3CC3)nc12`, “inactive”.

For `N#Cc1ccc(S(=O)(=O)N2CCN(c3nc(-c4cccs4)nc4ccccc34)CC2)cc1`, the Potency was 2.01 µM (active). As for `Cc1cc(NC(=O)CCS(=O)(=O)c2ccc3c(c2)NC(=O)C(C)S3)ccc1Br` (stereo not given), the Potency is 6.51 µM (active). On to `S=C(NCCCc1cnc[nH]1)NCCCN(Cc1ccc(Cl)cc1)c1ccc(-c2ccccc2)cn1`, for which the Potency is 1.27 µM (active).

Turning to `CCC1CN(S(=O)(=O)c2ccc3c(c2)NC(=O)CC(=O)N3)c2cc(Cl)ccc2O1` (stereo not given), the Potency is 2.91 µM (active). `O=S(=O)(c1ccccc1Cl)N1CCN(c2nc(-c3cccs3)nc3ccccc23)CC1`: the Potency is 1.16 µM (active) and 259 nM (active). Under `c1ccc(CNc2nc(-c3ccccc3)nc3ccccc23)cc1` stands 10.1 µM (active); under `CC(Nc1nc(-c2ccccc2F)nc2ccccc12)c1ccccc1` (stereo not given), 3.66 µM (active); under `Cc1cc(C)cc(N(CC(=O)Nc2ccc(C(F)(F)F)cc2)S(=O)(=O)c2c(C)[nH]c(=O)[nH]c2=O)c1`, 2.59 µM (active). In the case of `COc1ccc(CN(CCCN)c2ccc(Br)cn2)cc1`, the Potency result is “inactive”. Under `CCc1ccc(NC(=O)CN(c2ccc(OC)cc2)S(=O)(=O)c2c(C)[nH]c(=O)[nH]c2=O)cc1` stands 6.51 µM (active); under `C#CCOCCOCCOCCNc1nc(N2CCN(C(=O)CCCCCCCCCCNC(=O)[C@H](CCCCN)n3cc(CCCC(=O)O)nn3)CC2)nc(N2CCN(C(=O)CCCCCCCCCCNC(=O)[C@H](CCCN=C(N)N)n3cc(C[C@@H](C)CC)nn3)CC2)n1`, 8.19 µM (active).

As to `CC(C)(C)C(=O)OCCNc1nc(-c2cccs2)nc2ccccc12`, the Potency is 1.46 µM (active).

With `Cc1cccc(S(=O)(=O)N2CCN(c3nc(-c4cccs4)nc4ccccc34)CC2)c1`, the Potency is 2.01 µM (active). Under `O=S(=O)(c1ccc(Cl)cc1)N1CCN(c2nc(-c3ccccc3)nc3ccccc23)CC1` stands 5.8 µM (active); under `Cc1ccc(S(=O)(=O)N2CCN(c3nc(-c4ccc(C)s4)nc4ccccc34)CC2)cc1`, 3.26 µM (active). As to `CN(CCCN(Cc1ccc(Cl)cc1)c1ccc(Br)cn1)C(=S)NCCCc1cnc[nH]1`, the Potency was 2.53 µM (active).

For `O=S(=O)(c1ccc(F)cc1)N1CCN(c2nc(-c3cccs3)nc3ccccc23)CC1`, the Potency is 1.27 µM (active) and 713 nM (active). For `Cc1cc(C)cc(N(CC(=O)Nc2cccc(C)c2C)S(=O)(=O)c2c(C)[nH]c(=O)[nH]c2=O)c1`, the Potency is 3.26 µM (active). Under `S=C(NCCCCN(Cc1ccc(Cl)cc1)c1ccc(Br)cn1)NCCCc1cnc[nH]1` stands 0.635 µM (active); under `Oc1ccccc1Nc1nc(NCC2CCCO2)c2ccccc2n1` (stereo not given), “inactive”.

On to `COc1ccc(Nc2nc(-c3cccs3)nc3ccccc23)cc1`, for which the Potency was 2.25 µM (active).

`Cc1ccc(-c2nc(N3CCN(S(=O)(=O)c4ccc(F)cc4)CC3)c3ccc(Cl)cc3n2)cc1`: the Potency entry was “inactive”.

Regarding `Cc1nc2nc(-c3ccccc3)cn2nc1C`, the Potency result was “inactive”. The figure for `Cc1ccc(S(=O)(=O)N2CCN(c3nc(-c4cccs4)nc4ccccc34)CC2)c(C)c1` is 0.291 µM (active); for `N#Cc1cccc(S(=O)(=O)N2CCN(c3nc(-c4cccs4)nc4ccccc34)CC2)c1` it is 2.01 µM (active); for `CC(=O)c1ccc(S(=O)(=O)N2CCN(c3nc(-c4cccs4)nc4ccccc34)CC2)cc1` it is 1.79 µM (active).
